The list is not random: actives were taken first. Their share in the collection is about 4.8%.
DRD3 agonist: qHTS of D3 Dopamine Receptor Agonist: qHTS. D3R DiscoveRx beta-arrestin cells, luminescence, 90 min. AID 652048, 2013. D(3) dopamine receptor (Homo sapiens), P35462. max activation, %. 0.58% of 410,000 active; in the data active = max activation above about 30%
Target sequence (P35462 whole entry, looked up): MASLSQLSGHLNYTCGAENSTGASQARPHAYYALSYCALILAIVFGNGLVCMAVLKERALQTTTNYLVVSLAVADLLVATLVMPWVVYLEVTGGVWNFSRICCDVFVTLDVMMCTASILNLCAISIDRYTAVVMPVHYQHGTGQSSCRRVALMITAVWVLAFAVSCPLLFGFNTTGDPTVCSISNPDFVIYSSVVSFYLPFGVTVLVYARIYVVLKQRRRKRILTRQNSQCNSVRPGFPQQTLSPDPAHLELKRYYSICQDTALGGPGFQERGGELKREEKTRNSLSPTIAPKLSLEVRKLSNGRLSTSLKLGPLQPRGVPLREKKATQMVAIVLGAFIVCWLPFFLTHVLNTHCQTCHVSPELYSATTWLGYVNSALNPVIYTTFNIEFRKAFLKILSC
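Cells at 1500/well, incubated overnight, then treated with pinned compounds (dopamine as control) for 90 min at 37 degrees C. DiscoveRx reagent added for 30 - 60 minutes at room temperature; luminescence read.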
ATXN2 expr inh: Primary qHTS for Inhibitors of ATXN expression; HEK-293 ATXN2-luciferase reporter, luminescence, 24 h; Potency, µM (doses to about 57 µM), hits mostly inhibitors; 0.72% of 360,000 active; AID 1745845, 2022; also: nearly all actives have a fitted effect of over 55% in size
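qHTS (up to 57 uM final) was run with 24 h compound exposure of reporter cells at 37 °C. Each well was multiplexed: SteadyGlo luminescence measured ATXN2-luciferase expression after a fluorogenic Gly-Phe-AFC viability readout (25 uM final).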
TGFb SMAD3 inh: qHTS for Inhibitors of TGF-b. HepG2 CAGA-GFP TGF-b/SMAD3 reporter, GFP fluorescence, 18 h; TGF-beta stimulated, 500 pg/mL final. 1.2% of 410,000 active. Potency, µM (titrated, usually from 46.1 µM), hits mostly inhibitors. AID 588855, 2011; also: nearly all actives have a fitted effect of over 65% in size
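Smad-responsive CAGA-GFP expression was quantified in HEPG2 cells exposed to compounds and 500 pg/mL final TGF-beta for 18 h at 37 degrees C; unstimulated wells defined full inhibition.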
HepG2 tox: qHTS for Inhibitors of TGF-b: Cytotox Counterscreen. HepG2 CAGA-GFP viability, ATP luminescence, 18 h. Potency, µM (series often up to 46.1 µM), usual class: cytotoxic. 0.76% of 410,000 active
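HepG2 CAGA-GFP cells (1000/well, DMEM with 1% FBS) received compound, then TGF-beta at 500 pg/mL final, and were incubated 18 hours at 37 degrees C. Viability was read by CellTiter-Glo luminescence. Media-only wells were set as complete cell-killing and DMSO as no toxicity.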
D3 antag: qHTS of D3 Dopamine Receptor Antagonist: qHTS; D(3) dopamine receptor (Homo sapiens), P35462; max response, negative = inhibition, %; D3R cells, DiscoveRx beta-arrestin luminescence, antagonist mode; active compounds read low; 2.5% of 360,000 active; in the data active = max response below about -50%; inconclusive = no clear call, values can overlap the other calls
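Cells expressing the human receptor were seeded at 1500 cells/well, incubated overnight at 37 degrees C in 5% CO2, then exposed to library compounds with dopamine controls for 90 minutes at 37 degrees C before luminescent detection.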
ATXN viability: Viability Counterscreen for Primary qHTS for Inhibitors of ATXN expression; S2 cells (HEK-293 line with an ATXN2-luciferase reporter) viability, CellTiter-Fluor protease fluorescence, 24 h; Potency, µM (series often up to 56.7 µM), most hits filed as cytotoxic; 0.49% of 400,000 active; also: nearly all actives have a fitted effect of over 40% in size
Hits are given with their value; i = inactive; ? = inconclusive; nt = not tested or not shown; ! = not confirmed by another sample. Unless noted, calls follow the shape of the dose curve; as a rule, active = well fitted curve in the direction sought with a large enough effect; inconclusive = small, poorly fitted or top-dose-only effect, or another doubt; inactive = no such curve, though single readings can be large; an effect the other way counts as inactive or inconclusive.

SMILES	DRD3 agonist	ATXN2 expr inh	TGFb SMAD3 inh	HepG2 tox	D3 antag	ATXN viability
O=C(C[n+]1c(Cl)ccc2ccccc21)c1ccc2ccccc2c1	nt	nt	i	i	nt	nt
Oc1ccc2ccccc2c1CN1CCN(C/C=C/c2ccccc2)CC1	i	i	i	i	-56.2	i
O=C(CNC1CCCCCC1)Nc1ccccc1N1CCCCC1	i	i	?	i	-64	i
Cc1ccc2c(c1)CN(CCNC(=O)c1cccc(Cn3cccn3)c1)CC(C)O2 (configuration not stated)	nt	nt	nt	nt	nt	i
CC(c1nnnn1C(C)(C)C)N(Cc1cccnc1)Cc1ccccc1Cl (configuration not stated)	i	i	i	i	i	i
Oc1ccc(C(=S)N2CCN(Cc3ccccc3)CC2)cc1	i	nt	i	i	i	i
CCC(c1nnnn1-c1ccc2c(c1)OCCO2)N1CCN(c2ccccc2)CC1 (configuration not stated)	i	i	nt	nt	i	i
COc1ccc(CCC(=O)OCC(=O)c2c(N)n(CC(C)C)c(=O)n(C)c2=O)cc1	i	i	i	i	i	i
O=C(CC(Nc1ccccc1)C(=O)O)c1ccccc1 (configuration not stated)	i	i	i	i	i	i
O=C(Nc1ccc(CN2CCCCC2)cc1)Nc1ccccc1Cl	i	i	i	i	-52	i
O=C(Cn1cc(/C=C\[N+](=O)[O-])c2ccccc21)Nc1ccccc1	i	?	8.91µM	11.2µM	?	nt
CCN1CCN(C(c2ccc(SC)cc2)c2c(O)cc(C)n(Cc3ccco3)c2=O)CC1 (configuration not stated)	i	nt	i	i	nt	nt
COc1cc(NC(=O)CCCn2c(=S)[nH]c3ccccc3c2=O)cc(OC)c1OC	i	i	i	i	i	i
COCCn1c(SCC(=O)c2ccc(Cl)cc2)nnc1C(C)C	i	i	i	i	-69.5	i
COc1ccc(-c2nc(N3CCOCC3)nc3n[nH]c(N)c23)cc1	i	i	11.2µM	i	i	i
COc1ccccc1NC(=O)N1CC=C(c2c[nH]c3ccccc23)CC1	i	nt	nt	i	nt	nt
Brc1ccc(-c2nc(N3CCN(c4ccccc4)CC3)c3ccccc3n2)cc1	i	nt	i	i	nt	nt
CN1c2ccccc2C(C)(C)[C@]12C=Cc1cc(O)ccc1O2	i	i	18µM	i	i	?
COC(=O)c1ccc(=O)n(Cc2ccco2)c1	i	i	i	i	i	?
CN1CCCC(n2nc(Cc3ccc(Cl)cc3)c3ccccc3c2=O)CC1 (configuration not stated)	i	35.5µM!	i	i	-53.7	31.6µM!
COc1cc(Nc2ncc3c(n2)CCN(Cc2cc(F)cc(F)c2)C3)cc(OC)c1	i	?	i	i	nt	?
OC(CN1CCN(c2ccccn2)CC1)Cn1c2ccc(Cl)cc2c2cc(Cl)ccc21 (configuration not stated)	45	i	i	i	i	i
c1ccc(COc2ncnc3c2ncn3CCCNCC(c2ccccc2)c2ccccc2)cc1	i	?	16µM	11µM	-86	nt
O=[N+]([O-])c1ccc(C=Nc2cccc3ccccc23)s1	i	i	16µM	25µM	?	?
Cn1c(/C(C#N)=C(\O)c2ccc([N+](=O)[O-])cc2)nc2ccccc21	i	nt	i	i	i	i
CN(C)CCN(Cc1ccsc1)c1ccccn1	nt	i	nt	nt	nt	i
Cc1cc(OC(=O)c2ccccc2Cl)cc(=O)n1C	35	i	i	i	i	i

Compound activity from PubChem.
